# In the library only some 19% were active in any assay of this set; here they are far more common.
# CHX counter = counter-screen for Shiga toxin inhibitors: cycloheximide protein synthesis inhibition; 300,000 compounds, 12% hits; cell reporter, cycloheximide protein synthesis inhibition counterscreen; max response, %; in the data active = max response mostly above about 13%, no sharp cut-off; inactive = mostly below about 14%; note: read at 38.3 µM for the half of the compounds with a filed dose
# Shiga inhibitor = inhibitors of Shiga toxin in Vero cells; Vero cells, Shiga toxin protein synthesis inhibition reporter; inhibition, % at 38.7 µM; 290,000 compounds, 9.2% hits; in the data active = inhibition mostly above about 28%, no sharp cut-off; inactive = mostly below about 43%
# AMA1 RON2 block = inhibitors of Plasmodium falciparum AMA1-RON2 interaction. AlphaScreen AMA1-biotinylated RON2 peptide binding. Potency, µM (doses to about 58.2 µM), most hits filed as inhibitors. 360,000 compounds, 0.2% hits. AID 720542; note: nearly all actives have a fitted effect of over 45% in size
#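 AMA1 (3D7) with his tag at 25 nM final met compounds first, then biotinylated RON2 peptide at 25 nM; detection used donor plus acceptor beads, 10 µg/mL apiece, read by AlphaScreen after 30 min at room temperature.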
# Pf growth 48h = inhibits P. falciparum growth in the first generation, 48 h. Potency, µM (doses to about 28.7 µM), usual class: inhibitors. 310,000 compounds, 5.9% hits. P. falciparum luciferase growth in erythrocytes, 48 h
#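 First compound was added to culture medium, then infected red cells at 0.1% parasitemia and 2% hematocrit (final). After incubation at 37 C under 5% CO2, luciferase detection reagent was dispensed and light output recorded.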
# SARS PLP yeast = inhibitors of SARS-CoV papain-like protease in yeast; 330,000 compounds, 0.19% hits; AID 485353; S. cerevisiae expressing SARS-CoV PLpro, growth rescue; Potency, µM (top dose mostly 32.9 µM), usual class: activators; calls by dose curve; note: nearly all actives have a fitted effect of over 55% in size
# Pf growth 96h = P. falciparum growth inhibition at 96 hour, primary screen for plastid delayed-death inhibitors; P. falciparum luciferase reporter growth, 96 h; 320,000 compounds, 6.9% hits; Potency, µM (top dose mostly 28.7 µM), hits mostly inhibitors
#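 96 h incubation, 37 C, 5% CO2, of luciferase-reporter P. falciparum-infected RBCs (2% hematocrit, 0.05% parasitemia final) with test compounds; endpoint luminescence.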
# Hits are given with their value; n = inactive; u = inconclusive; x = not tested or not shown; [ ] = another dose, or the depositor's remark. Unless noted, calls come from the whole dose curve; as a rule, active = well fitted curve in the direction sought with a large enough effect; inconclusive = small, poorly fitted or top-dose-only effect, or another doubt; inactive = no such curve, though single readings can be large; an effect the other way counts as inactive or inconclusive.
SMILES,CHX counter,Shiga inhibitor,AMA1 RON2 block,Pf growth 48h,SARS PLP yeast,Pf growth 96h
NS(=O)(=O)c1ccc(S(=O)(=O)N(Cc2ccccc2F)CC2CCCO2)cc1 (stereo not drawn),n,n,n,u,n,13µM
COc1cc(C(=O)Oc2cccc(C=O)c2)cc(OC)c1OC,n,n,n,x,n,u
O=C(CSC1=NNC(c2ccccn2)S1)Nc1cccc(Cl)c1 (stereo not drawn),40.2,61.8,u,u,u,u
CC1=C(C(=O)OCc2ccccc2)C(c2ccc(C(C)(C)C)cc2)NC(=O)N1CCCCCC(=O)O (stereo not drawn),n,n,n,u,n,u
CC1(C)OC(=O)C=C[C@]2(C)[C@H]3CC[C@@]4(C)[C@H](c5ccoc5)OC(=O)[C@H]5O[C@]54[C@]3(C)C(=O)C[C@@H]12,x,x,n,n,n,n
COc1cc(/C=C/C(=O)O)cc(S(=O)(=O)N(CC(C)C)CC(C)C)c1OC,n,n,n,n,n,n
COC(=O)[C@@H]1OC(c2ccccc2)O[C@H]1C(=O)OC,n,n,x,x,x,x
CCCn1c(C)nc2cc(Cl)c(N3CCN(c4nc(-c5ccc(C)cc5)cs4)CC3)cc21,n,n,n,8.3µM,n,5.2µM
O=P(O)(CCc1ccccn1)CN1CCOCC1,n,n,n,x,n,5.22µM
N/C(=N\OC(=O)c1cccc(F)c1)c1ccccn1,n,n,n,n,n,u
C/C(=N\N=c1/sc2ccccc2n1C)c1ccccn1,78,69,n,n,n,n
CCOc1ccc(S(=O)(=O)Nc2cccc(C(=O)N3CCN(c4ccccn4)CC3)c2)cc1,x,x,n,x,x,x
O=C(C[n+]1cc(-c2ccc(Cl)cc2)n2c1CCC2)Nc1nc(-c2ccccc2)cs1,n,n,n,u,n,u
O=C(CN(c1ccc(F)cc1)S(=O)(=O)c1ccc2c(c1)OCCO2)Nc1ccccc1,20,n,n,x,n,u
Cc1ccc([N+](=O)[O-])cc1NC(=S)NCCc1ccccc1,n,n,n,n,n,13.1µM
Cc1cc2c(s1)c1c(n2C)C(=O)N(Cc2ccccc2F)C1,x,x,x,u,n,u
COc1ccc(/C(N)=N/OC(=O)Cc2cccs2)cc1,44.4,113.3,n,n,n,n
O=C(Cc1ccccc1)NC1CCSc2ccccc21 (stereo not drawn),n,n,n,n,n,n
c1cncc(-c2nc(-c3ccco3)cs2)c1,27.2,79.4,n,n,n,x
Fc1ccccc1CNc1ccc(Cl)cc1,28.5,50.0,n,u,n,n
c1ccc(-c2noc(C3CCC3)n2)nc1,27.6,50.4,n,n,n,n
CNC(=O)C[C@@H]1C(=O)N(c2ccc(Br)cc2)CC1(C)C,x,x,n,x,x,x
Cc1cc(Br)ccc1NC(=S)NCCc1ccccc1,n,n,n,n,n,11.7µM
CCC(C)NC(=O)[C@H](CSCc1ccccc1)N1Cc2ccccc2C1=O (stereo partly drawn),n,n,n,n,n,10µM
Cc1ccc(S(=O)(=O)N2C(=O)CCC2C(=O)Nc2ccc3c(c2)OCCO3)cc1 (stereo not drawn),n,n,n,n,n,x
SMILES,CHX counter,Shiga inhibitor,AMA1 RON2 block,Pf growth 48h,SARS PLP yeast,Pf growth 96h
O=C(NNC(=O)c1ccccc1[N+](=O)[O-])c1cccs1,n,n,n,n,n,n
O=c1c2cc(Cl)ccc2[nH]c(=S)n1Cc1cccs1,n,n,n,n,n,13µM
Cc1cc(NC(=O)c2cccnc2)ccc1NC(=O)c1cc2ccccc2o1,n,n,n,n,n,n
CCC(=O)NC(=S)Nc1cccc(NC(=O)c2ccccc2C)c1,n,n,n,n,n,n
O=C(CCC(=O)OCC(=O)c1cccc([N+](=O)[O-])c1)Nc1ccccc1Cl,n,n,n,x,n,n
CC(C)c1ccc(C(=O)CSc2n[nH]c(-c3ccncc3)n2)cc1,n,n,n,x,n,2.6µM
CCc1c(C)nc2ncnn2c1N1CCC(C(=O)Nc2ccccc2)CC1,n,n,n,u,n,n
O=C(N/N=C/c1ccccc1[N+](=O)[O-])c1cccs1,40.6,88.5,n,n,n,n
O=C(CC(=O)c1cc(Cl)ccc1O)c1ccccc1,55,74,n,u,n,u
O=C(NC(=S)NCc1cccnc1)c1cc2ccccc2o1,30.1,n,n,n,n,u
Cc1cccc(C(=O)CC(=O)c2cc(Cl)ccc2O)c1,27,50,n,x,n,x
O=C(C=Cc1cccs1)c1ccc(Cl)s1,x,x,n,x,x,x
COC(=O)c1sccc1NC(=O)c1cccc(OC)c1,n,n,n,x,n,n
CC(C)(C)c1cc(CCC(=O)NCc2cccnc2)cc(C(C)(C)C)c1O,n,n,n,n,n,n
Cc1cc(C)c(S(=O)(=O)NCCSCc2ccco2)c(C)c1,x,x,n,u,n,n
Cc1ccc(NC(=S)NC2CCSc3ccccc32)cc1 (stereo not drawn),n,n,n,u,n,u
CCCCCCN(C(=O)CCCCCN1C(=O)NC(c2ccc(C3CCCCC3)cc2)C(C(=O)OCc2ccccc2)=C1C)C(C(=O)NCCCC)c1ccc(OCC(=O)OC)c(C(=O)OC)c1 (stereo not drawn),n,n,x,2.94µM,n,2.08µM
Cc1ccc(NC(=O)C[n+]2cc(-c3ccc(C)cc3)n3c2CCC3)cc1,n,n,n,6.6µM,n,1.9µM
O=C(O)c1ccccc1SCc1csc(-c2ccccc2)n1,32,n,n,n,n,n
O=C(c1ccc(Br)o1)N1CCC(c2nc3ccccc3[nH]2)CC1,x,x,n,u,n,u
CCOC(=O)c1ccc(NC(=S)NCCCN2CCCCC2)cc1,n,n,n,n,n,n
COc1cc(C=O)ccc1OC(=O)c1ccc(C(C)C)cc1,35,n,n,n,n,n
O=C(N/N=C\C=C\c1ccc([N+](=O)[O-])o1)c1cccs1,32.7,100.1,n,u,n,u
COc1cc(/C=C(/C#N)c2ccc(F)cc2)ccc1Oc1ccc([N+](=O)[O-])cn1,n,n,n,4.7µM,n,n
CCOC(=O)c1sc(N/N=C/c2cc(Br)c(O)c(OC)c2)nc1C,n,n,n,13.1µM,n,n
SMILES,CHX counter,Shiga inhibitor,AMA1 RON2 block,Pf growth 48h,SARS PLP yeast,Pf growth 96h
COc1ccccc1NC(=S)NCCc1ccccc1,n,n,n,n,n,u
O=S(=O)(c1ccc(NC(=S)N/N=C/c2ccc(O)c(O)c2)cc1)N1CCOCC1,n,n,n,15µM,n,13µM
c1cncc(-c2nc(-c3cccs3)cs2)c1,44.0,n,n,n,n,u
CC(=O)N(c1nnc(-c2cccc(C)c2)s1)C1CCCC1,40,x,n,n,n,n
COc1ccccc1-c1cc(C(=O)N2CCCc3ccccc32)no1,60,72,n,n,n,u
O=C(O)c1ccc(NC2=Nc3cccc4cccc2c34)cc1,23,69,n,n,n,n
CN(C)C(=O)COC(=O)/C=C/c1ccccc1[N+](=O)[O-],n,n,u,x,n,n
O=C(O)C1(c2ccccc2)CCN(S(=O)(=O)c2ccc(Br)cc2)CC1,n,x,n,n,n,u

# Screens as filed in PubChem BioAssay.
